# Data published in the supplement of paper PMC8728848.
# About 410 targets per protein were measured; listed, in parts, are those with the strongest signals and a random draw of the rest.
# B1: PX14343C-bfa-541-26-541 (Bacteroides fragilis) (protein)
# chain: KAPLDEIADDSFWSDETLVKYYVNDLYSEISVDGLQLQENRSDNSVSAQRDKYRASWFKFNYDMVSASDPQDDDVWEDYYVKVRKCNRFFERIGTSTIEESEKSRLTGEVHFLRAMFYFEMVKRYGGVILLDKVLTMEDNWEIPRSSEKECYDFILEDLKKATEMLPASYGSREKGRATKGAAYALKSRVELYDKRYEDVIKSCAEVYKLGYELVDGTTPEKYRSIWWTTNKDNKEIIFDVQYKSPDVYNNMMVCNMVTYINDKYGDRGWGGLGPTQELIDAFEMADGTPATQYSQAPADQVFDINTCGIYEGREPRFYANIVFHGSQIFFNADKGAVTVDRYLMDTPDKGDGSLTGYNVWKWIDYDNYNYPYAGAGSPDFSTNWIILRYAEIYLNDAEARLETGDVEGARKAVNMIRQRVGLPDLTESDPEKLRELIRKERRIEFAFEEQRFYDVRRWKIGPETQTTLHGVRFVSPTEFKVTKTDIRTWNDRLYLTPVPHDEIVRSSVLKQNLGY
# Legend:
# Assay in all cases: glycan array binding signal (z-score within array); higher = stronger binding
# Settings in all cases: glycan notation: IUPAC condensed, linker removed
# [1] = molecular target: Fuc(a1-2)Gal(b1-3)GalNAc(b1-4)[Neu5Ac(a2-3)]Gal(b1-4)Glc
# Method in brief: (§1)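 Glycan array data came from 3228 arrays in the Consortium for Functional Glycomics database, and only arrays with an available protein sequence were kept. Glycan names were put into IUPAC-condensed notation, and columns mapping to the same glycan were averaged. The binding signal is a within-array Z-score, averaged across arrays of one protein sequence run at different concentrations or buffers and across linkers. A negative Z-score can be read as non-binding.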
# [2] = molecular target: Fuc(a1-2)Gal(b1-3)GlcNAc
# Method in brief: as §1
# [3] = molecular target: Fuc(a1-2)Gal(b1-3)GlcNAc(b1-3)Gal(b1-4)Glc
# Method in brief: as §1
# [4] = molecular target: Fuc(a1-2)Gal(b1-3)[Fuc(a1-4)]GlcNAc(b1-2)Man(a1-3)[Fuc(a1-2)Gal(b1-3)[Fuc(a1-4)]GlcNAc(b1-2)Man(a1-6)]Man(b1-4)GlcNAc(b1-4)[Fuc(a1-6)]GlcNAc(b1-4)[Fuc(a1-6)]GlcNAc
# Method in brief: as §1
# [5] = molecular target: Fuc(a1-2)Gal(b1-4)GlcNAc
# Method in brief: as §1
# [6] = molecular target: Fuc(a1-2)Gal(b1-4)GlcNAc6S
# Method in brief: as §1
# [7] = molecular target: Fuc(a1-2)Gal(b1-4)[Fuc(a1-3)]GlcNAc(b1-3)Gal(b1-4)[Fuc(a1-3)]GlcNAc(b1-3)Gal(b1-4)[Fuc(a1-3)]GlcNAc
# Method in brief: as §1
# [8] = molecular target: Fuc(a1-2)Gal6S(b1-4)Glc
# Method in brief: as §1
# [9] = molecular target: Fuc(a1-2)[Gal(a1-3)]Gal(b1-4)GlcNAc
# Method in brief: as §1
# [10] = molecular target: Fuc(a1-2)[Gal(a1-3)]Gal(b1-4)GlcNAc(b1-2)Man
# Method in brief: as §1
# [11] = molecular target: Fuc(a1-2)[Gal(a1-3)]Gal(b1-4)[Fuc(a1-3)]Glc
# Method in brief: as §1
# [12] = molecular target: Fuc(a1-2)[GalNAc(a1-3)]Gal(b1-3)GlcNAc(b1-6)GalNAc
# Method in brief: as §1
# [13] = molecular target: Fuc(a1-2)[GalNAc(a1-3)]Gal(b1-4)GlcNAc(b1-3)GalNAc
# Method in brief: as §1
# [14] = molecular target: Fuc(a1-3)[Gal3S(b1-4)]GlcNAc6S
# Method in brief: as §1
# [15] = molecular target: Fuc(a1-3)[GalNAc(b1-4)]GlcNAc
# Method in brief: as §1
# [16] = molecular target: Fuc(a1-4)GlcNAc
# Method in brief: as §1
# [17] = molecular target: Gal(a1-3)Gal(b1-4)Glc
# Method in brief: as §1
# [18] = molecular target: Gal(a1-3)Gal(b1-4)GlcNAc
# Method in brief: as §1
# [19] = molecular target: Gal(a1-3)Gal(b1-4)GlcNAc(b1-2)Man
# Method in brief: as §1
# [20] = molecular target: Gal(a1-3)Gal(b1-4)GlcNAc(b1-2)Man(a1-3)[Gal(a1-3)Gal(b1-4)GlcNAc(b1-2)Man(a1-6)]Man(b1-4)GlcNAc(b1-4)GlcNAc
# Method in brief: as §1
# [21] = molecular target: Gal(b1-3)GalNAc(b1-3)Gal(a1-4)Gal(b1-4)Glc
# Method in brief: as §1
# [22] = molecular target: Gal(b1-3)GalNAc(b1-4)Gal(b1-4)Glc
# Method in brief: as §1
# [23] = molecular target: Gal(b1-3)GlcNAc(b1-2)Man(a1-3)[Gal(b1-3)GlcNAc(b1-2)Man(a1-6)]Man(b1-4)GlcNAc(b1-4)GlcNAc
# Method in brief: as §1
# [24] = molecular target: Gal(b1-3)GlcNAc(b1-3)GalNAc
# Method in brief: as §1
# [25] = molecular target: Gal(b1-3)[Fuc(a1-4)]GlcNAc(b1-2)Man
# Method in brief: as §1
# [26] = molecular target: Gal(b1-4)GlcNAc(a1-6)Gal(b1-4)GlcNAc
# Method in brief: as §1
# [27] = molecular target: Gal(b1-4)GlcNAc(b1-2)Man(a1-3)Man(b1-4)GlcNAc(b1-4)GlcNAc
# Method in brief: as §1
# [28] = molecular target: Gal(b1-4)GlcNAc(b1-2)Man(a1-3)[Gal(b1-4)GlcNAc(b1-2)Man(a1-6)]Man(b1-4)GlcNAc(b1-4)GlcNAc
# Method in brief: as §1
# [29] = molecular target: Gal(b1-4)GlcNAc(b1-2)Man(a1-3)[GlcNAc(b1-2)Man(a1-6)]Man(b1-4)GlcNAc(b1-4)GlcNAc
# Method in brief: as §1
# [30] = molecular target: Gal(b1-4)GlcNAc(b1-2)[Gal(b1-4)GlcNAc(b1-4)]Man(a1-3)[GlcNAc(b1-4)][Gal(b1-4)GlcNAc(b1-2)[Gal(b1-4)GlcNAc(b1-6)]Man(a1-6)]Man(b1-4)GlcNAc(b1-4)GlcNAc
# Method in brief: as §1
binder,measurement,setting,value
B1,glycan array binding signal (z-score),[1],1.52
same,glycan array binding signal (z-score),[2],0.399
same,glycan array binding signal (z-score),[3],-0.05
same,glycan array binding signal (z-score),[4],0.403
same,glycan array binding signal (z-score),[5],-0.892
same,glycan array binding signal (z-score),[6],-0.542
same,glycan array binding signal (z-score),[7],-0.071
same,glycan array binding signal (z-score),[8],3.12
same,glycan array binding signal (z-score),[9],-0.674
same,glycan array binding signal (z-score),[10],-0.447
same,glycan array binding signal (z-score),[11],-0.83
same,glycan array binding signal (z-score),[12],0.051
same,glycan array binding signal (z-score),[13],0.855
same,glycan array binding signal (z-score),[14],-0.963
same,glycan array binding signal (z-score),[15],0.848
same,glycan array binding signal (z-score),[16],-0.619
same,glycan array binding signal (z-score),[17],-0.559
same,glycan array binding signal (z-score),[18],7.53
same,glycan array binding signal (z-score),[19],-1.04
same,glycan array binding signal (z-score),[20],2.85
same,glycan array binding signal (z-score),[21],-0.233
same,glycan array binding signal (z-score),[22],-0.284
same,glycan array binding signal (z-score),[23],2.98
same,glycan array binding signal (z-score),[24],0.08
same,glycan array binding signal (z-score),[25],-0.63
same,glycan array binding signal (z-score),[26],8.35
same,glycan array binding signal (z-score),[27],0.345
same,glycan array binding signal (z-score),[28],-1.05
same,glycan array binding signal (z-score),[29],-1.28
same,glycan array binding signal (z-score),[30],3.53
